Reference: PubChem BioAssay AID485297 (National Center for Advancing Translational Sciences (NCATS), 2010)
Screen size: about 320,000 compounds; about 9,100 (2.8%) were called active. About 3% were inconclusive and are not listed. Calls follow the shape of the dose curve; as a rule, active = well fitted activation curve with a large enough effect; inconclusive = small, poorly fitted or top-dose-only effect; inactive = no such curve, though single readings can be large or run the other way. The entries come from a sample that favours actives as a whole.

test: qHTS Assay for Rab9 Promoter Activators; conditions: Huh7 Rab9 promoter-luciferase reporter, luminescence, 24 h; series mostly up to 9.22 µM; activation, negative = inhibition: at the top concentration; also: nearly all actives have a fitted effect of over 60% in size; as to activation, negative = inhibition: % of control where 0% means no effect
Outline: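 Luminescence from Amplite-detected luciferase (10 minutes, ambient) reports Rab9 promoter activation. Before that, stable Rab9-luciferase Huh7 cells (1500/well, reduced-serum OP-MEM I plus 10% FBS) were exposed to compound for 24 hours at 37C.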
Potency is read from the fitted curve at half-maximal effect.

activation, negative = inhibition, inactive:
O=S(=O)(Nc1cc(Cl)ccc1N1CCOCC1)c1ccccc1Cl -2.12%
CC(Oc1ccc(Br)cc1)C(=O)NC1CCCCCC1 (configuration not stated) 12%
Cc1ccc(S(=O)(=O)Cc2cc(-c3ccc(Cl)cc3)no2)cc1 -2.55%
O=C(CSc1ncnc2sccc12)N1CCN(C(=O)c2cccs2)CC1 0.66%
O=C(Nc1cccc(S(=O)(=O)N2CCCCC2)c1)c1ccc2c(c1)OCO2 -5.6%
COc1ccc(NC(=O)CN(C)C(=O)c2cc(C3CC3)nn2-c2ccccc2)cc1 -1.8%
Cc1ccc(C(=O)OCC(=O)NCc2cc(C)c(O)c(C)c2)cc1S(=O)(=O)N1CCCCC1 -8.65%
C/C=C(/C)C(=O)O[C@@H]1c2cc3c(c4c2[C@@]2(CO4)C(=O)C(OC)=C(OC)C=C2C[C@@H](C)[C@H]1C)OCO3 -1.59%
CN(C(=O)CSc1nnc(-c2ccc(C(C)(C)C)cc2)n1C)C1CCS(=O)(=O)C1 (configuration not stated) 1.79%
COc1ccc(NS(=O)(=O)c2cccc(C(=O)NCCc3ccc(S(N)(=O)=O)cc3)c2)cc1 -6.22%
O=c1c(-c2ccccc2)coc2c(CN3CCOCC3)c(O)ccc12 0.818%
Cc1c(CNCCc2ccccc2)c(C(=O)O)c(C)n1-c1ccccc1 0.0378%
CC(=O)c1cccc(NC(=O)C2COc3ccccc3O2)c1 (configuration not stated) 0.233%
CC(C)c1ccc(NC(=O)COC(=O)c2ccc(CN3CCCC3=O)cc2)cc1 -6.29%
CCN1CCC(=NNC(=O)c2ccc(C)c([N+](=O)[O-])c2)CC1 17.7%
C=CCN(c1ccccc1C(=O)NCC(=O)OCC)S(=O)(=O)c1ccc(C)cc1 -9.66%
O=C(N/N=C/c1ccccn1)c1cccnc1 -1.61%
O=C(CN1CCCSc2ccccc21)N1CCN(S(=O)(=O)c2ccccc2)CC1 -0.455%
CCCn1c(=O)c(C(=O)Nc2cc(C)ccn2)c(O)c2ccccc21 13.5%
CC[C@H](C)C(=O)N[C@H]1CCCN1C(=O)/C=C/c1ccccc1 -2.26%
Cc1cc(C)c2nc(SCC(=O)N(C)C3CCS(=O)(=O)C3)cc(C)c2c1 (configuration not stated) -3.36%
O=C(CSc1nnc(-c2ccco2)n1-c1ccccc1)NCCc1ccccc1 0.672%
COc1ccc(NC(=O)CCC(=O)Nc2nnc(C3CCCCC3)s2)cc1 10.1%
COc1ccccc1CNC(=O)COC(=O)c1sc(C)nc1C -3.97%
CC1CCN(C(=O)/C(=C\c2ccccc2F)NC(=O)c2ccccc2)CC1 -2.18%
COc1ccc(C)cc1NC(=O)CN1c2cccc3cccc(c23)S1(=O)=O 1.82%
COc1ccc(CNC(=O)COC(=O)CCS(=O)(=O)c2ccc(C)cc2)cc1OC -2.72%
COc1ccc(CCNC(=O)COC(=O)C2CC2C)cc1 (configuration not stated) -2.84%
CSc1ccccc1NC(=O)COC(=O)CCCOc1ccc(C)cc1 -2%
Cc1cccc(N(Cc2ccccc2)C(=O)c2ccccc2F)c1 8.75%
N#Cc1c(NC(=O)CCCl)sc2c1CCCCC2 0.735%
O=C(CSc1nnc(-c2ccco2)n1CC1CCCO1)c1ccccc1 (configuration not stated) 14.8%
CC1CCCC(C)N1C(=O)COC(=O)COc1ccccc1C#N (configuration not stated) 1.16%
COc1cc(/C=N\Nc2ccc([N+](=O)[O-])cn2)ccc1OCC(=O)O -1.14%
N#Cc1ccc(C2=CC(=O)C[C@H](c3ccc(Cl)cc3)C2)cc1 -1.27%
N#Cc1nc(Cc2cccc3ccccc23)oc1NCc1ccc2c(c1)OCO2 1.47%
CCOCC(=O)NCc1ccc2c(c1)cc(C)n2C 0.0404%
NC(=O)c1sc2nc3c(c(-c4ccccc4)c2c1N)CCC3 -1.61%
O=C(Nc1cccnc1Cl)c1cc(-c2cccc(Cl)c2)on1 -1.17%
CCCCN(C(=O)C1=NN(c2cc(C)ccc2C)C(=O)CC1)c1c(N)n(CCC)c(=O)[nH]c1=O 0.441%
OC(c1nc2ccccc2[nH]1)C(O)C(O)C(O)c1nc2ccccc2[nH]1 (configuration not stated) 11.6%
COc1ccc(/C=N/NC(=O)c2ccc3c(c2)OCCO3)c(OC)c1 1.01%
COc1cc(C(=O)OCc2ccc([N+](=O)[O-])cc2)cc(OC)c1OC -2%
CCCCc1nc2cc(C(=O)NCCc3cnn(C)c3)ccc2o1 21.1%
Cc1ccc(Nc2nc(N3CCOCC3)nc(N3CCOCC3)n2)cc1Cl 0.834%
O=C(Nc1nnc(C2CC2)s1)c1cc(Cl)sc1Cl 16%
Cc1ccc(SCCC(=O)Nc2cc(C)on2)cc1 0.952%
O=[N+]([O-])c1cccc(C2=NCCS2)c1 1.16%

Potency, active:
COc1ccc2c(c1OC)C(=O)c1ccccc1C2=O 3980 nM
Cc1c(C(=O)Nc2ccccn2)oc2ccc(Br)cc12 3550 nM
O=C(Cc1cccs1)NCc1cccc(C(F)(F)F)c1 2510 nM
COc1ccc(-c2csc(-c3cccs3)n2)cc1OC 1780 nM
COc1ccc(-c2csc(Cc3nc(O)cs3)n2)cc1 1000 nM
Cc1ccc(Nc2nc(-c3ccc(O)cc3O)cs2)nc1 1410 nM
Clc1cccc(Cl)c1Cn1nnc(-c2cccs2)n1 2820 nM
C/C(=N\Nc1nc2ccccc2[nH]1)c1cccs1 1000 nM
C/C(=N\Nc1ncc(Cl)cc1Cl)c1cccs1 1260 nM
